PubChem BioAssay (NCI)
About 79,000 compounds went through this panel and 15% of them were active in at least one assay; those are over-represented in the sample as a whole. Unmarked numbers belong to inactive results. Activity calls are given as the source filed them. No stated cut-off is given here; in the data, active means growth inhibition above about 70%; inactive means the rest.

Assays:
[1] = NCI Yeast Anticancer Drug Screen. Data for the rad50 strain (AID 155);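 further: 0% = growth of vehicle-only cultures of the same strain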; details: S. cerevisiae rad50 strain growth inhibition, active compounds read high
In short: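 Relative growth inhibition (compound vs vehicle) was measured in yeast with a defined repair-gene alteration.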

[2] = NCI Yeast Anticancer Drug Screen. Data for the mec2-1 strain (AID 157); details: S. cerevisiae mec2-1 strain, active compounds read high
In short: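 Each compound was tested on mec2-1 yeast, a strain altered in DNA damage repair or cell cycle control. Growth inhibition is reported relative to vehicle.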

[3] = NCI Yeast Anticancer Drug Screen. Data for the sgs1 mgt1 strain (AID 161);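 further: 0% = growth of cultures given vehicle only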; details: S. cerevisiae sgs1 mgt1 strain, active compounds read high
In short: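 Read-out: growth inhibition vs vehicle controls. Cells: mutant yeast strain deficient in DNA damage repair.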

[4] = NCI Yeast Anticancer Drug Screen. Data for the cln2 rad14 strain (AID 165);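 further: 0% = growth equal to vehicle treated cultures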; details: S. cerevisiae cln2 rad14 strain, active compounds read high
In short: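 Test compounds were added to cln2 rad14 yeast cultures; inhibition of growth was then determined by comparison with vehicle treatment.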

[5] = NCI Yeast Anticancer Drug Screen. Data for the bub3 strain (AID 167); details: S. cerevisiae bub3 mutant strain, active compounds read high
In short: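 Screening used yeast with an engineered genetic alteration affecting cell cycle control. Compound-exposed cultures were compared with vehicle cultures, and reduced growth was taken as inhibition.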

[6] = NCI Yeast Anticancer Drug Screen. Data for the mlh1 rad18 strain (AID 175); details: S. cerevisiae mlh1 rad18 strain growth inhibition, active compounds read high
In short: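 Inhibition values reflect reduced growth of mutant yeast versus vehicle-treated controls following compound exposure; the mutations affect DNA damage repair.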

[7] = at 5.0 µM (retest, dose inferred, filed as 0.5)
[8] = at 50.0 µM (retest, dose inferred, filed as 5.0)

In the case of CC(/C=C1\CCC(CN(C)C)C1=O)c1cccc(Br)c1 (configuration not stated), the growth inhibition [1, 7] is reported as -11%, the growth inhibition [1, 8] is reported as 97% (active) and the growth inhibition ([1]; at 50.0 µM) is reported as 93.8% (active). The growth inhibition [2, 7] was -1%, the growth inhibition [2, 8] was 99% (active) and the growth inhibition ([2]; at 50.0 µM) was 94% (active). The growth inhibition [3, 7] was 5%, the growth inhibition [3, 8] was 97% (active) and the growth inhibition ([3]; at 50.0 µM) was 93.5% (active). For the same molecule, the growth inhibition [4, 7] was 16%, the growth inhibition [4, 8] was 98% (active) and the growth inhibition ([4]; at 50.0 µM) was 92.2% (active). For the same molecule, the growth inhibition [5, 7] was 18%, the growth inhibition [5, 8] was 99% (active) and the growth inhibition ([5]; at 50.0 µM) was 92.7% (active). The growth inhibition [6, 7] was 7%, the growth inhibition [6, 8] was 98% (active) and the growth inhibition ([6]; at 50.0 µM) was 91.6% (active).
In the case of Clc1ccc2nc3c(c(N4CCCCC4)c2c1)CCCC3, the growth inhibition [1, 7] is reported as 7%, the growth inhibition [1, 8] is reported as 99% (active) and the growth inhibition ([1]; at 50.0 µM) is reported as 98.8% (active). The growth inhibition [2, 7] was 4%, the growth inhibition [2, 8] was 99% (active) and the growth inhibition ([2]; at 50.0 µM) was 99.2% (active). The growth inhibition [3, 7] was 13%, the growth inhibition [3, 8] was 99% (active) and the growth inhibition ([3]; at 50.0 µM) was 99.4% (active). For the same molecule, the growth inhibition [4, 7] was 2%, the growth inhibition [4, 8] was 99% (active) and the growth inhibition ([4]; at 50.0 µM) was 99.2% (active). The growth inhibition [5, 7] was 0%, the growth inhibition [5, 8] was 99% (active) and the growth inhibition ([5]; at 50.0 µM) was 97% (active). For the same molecule, the growth inhibition [6, 7] was 11%, the growth inhibition [6, 8] was 98% (active) and the growth inhibition ([6]; at 50.0 µM) was 99.2% (active).
For Cc1cc2nc3ccc(N(C)C)cc3nc2cc1N, the growth inhibition [1, 7] was 42%, the growth inhibition [1, 8] was 94% (active) and the growth inhibition ([1]; at 50.0 µM) was 51.6%. For the same molecule, the growth inhibition [2, 7] was 20%, the growth inhibition [2, 8] was 89% (active) and the growth inhibition ([2]; at 50.0 µM) was 93.8% (active). For the same molecule, the growth inhibition [3, 7] was 42%, the growth inhibition [3, 8] was 94% (active) and the growth inhibition ([3]; at 50.0 µM) was 45.9%. The growth inhibition [4, 7] was 29%, the growth inhibition [4, 8] was 80% (active) and the growth inhibition ([4]; at 50.0 µM) was 82.2% (active). The growth inhibition [5, 7] was 19%, the growth inhibition [5, 8] was 90% (active) and the growth inhibition ([5]; at 50.0 µM) was 94.9% (active). For the same molecule, the growth inhibition [6, 7] was 42%, the growth inhibition [6, 8] was 92% (active) and the growth inhibition ([6]; at 50.0 µM) was 92% (active).
For O=C1CCC(Cc2ccc(Cl)cc2Cl)C(=O)N1 (configuration not stated), the growth inhibition [1, 7] was -8%, the growth inhibition [1, 8] was 3% and the growth inhibition ([1]; at 50.0 µM) was -7.6%. The growth inhibition [2, 7] was -3%, the growth inhibition [2, 8] was -6% and the growth inhibition ([2]; at 50.0 µM) was 6.15%. The growth inhibition [3, 7] was 45%, the growth inhibition [3, 8] was 95% (active) and the growth inhibition ([3]; at 50.0 µM) was 92.8% (active). For the same molecule, the growth inhibition [4, 7] was -4%, the growth inhibition [4, 8] was -2% and the growth inhibition ([4]; at 50.0 µM) was -68.7%. The growth inhibition [5, 7] was -4%, the growth inhibition [5, 8] was 0% and the growth inhibition ([5]; at 50.0 µM) was -47.7%. It also gave a growth inhibition [6, 7] of -5%, a growth inhibition [6, 8] of 3% and a growth inhibition ([6]; at 50.0 µM) of -7%.
With CCOC(=O)/C(C#N)=C\c1cccc2ccccc12 the growth inhibition [1, 7] was 13%, the growth inhibition [1, 8] was 57% and the growth inhibition ([1]; at 50.0 µM) was 84% (active). For the same molecule, the growth inhibition [2, 7] was 1%, the growth inhibition [2, 8] was 91% (active) and the growth inhibition ([2]; at 50.0 µM) was 92.3% (active). For the same molecule, the growth inhibition [3, 7] was 5%, the growth inhibition [3, 8] was 75% (active) and the growth inhibition ([3]; at 50.0 µM) was 91.8% (active). The growth inhibition [4, 7] was -17%, the growth inhibition [4, 8] was 27% and the growth inhibition ([4]; at 50.0 µM) was -12.4%. The growth inhibition [5, 7] was -4%, the growth inhibition [5, 8] was 40% and the growth inhibition ([5]; at 50.0 µM) was 96.2% (active). For the same molecule, the growth inhibition [6, 7] was -2%, the growth inhibition [6, 8] was 94% (active) and the growth inhibition ([6]; at 50.0 µM) was 95.7% (active).
With CCCCCCCCCCCC[N+](C)(CCS(=O)(=O)[O-])Cc1ccccc1 (configuration not stated) the growth inhibition [1, 7] was -1%, the growth inhibition [1, 8] was 51% and the growth inhibition ([1]; at 50.0 µM) was 98.2% (active). For the same molecule, the growth inhibition [2, 7] was 6%, the growth inhibition [2, 8] was 74% (active) and the growth inhibition ([2]; at 50.0 µM) was 99.2% (active). For the same molecule, the growth inhibition [3, 7] was 1%, the growth inhibition [3, 8] was 36% and the growth inhibition ([3]; at 50.0 µM) was 41.9%. For the same molecule, the growth inhibition [4, 7] was 2%, the growth inhibition [4, 8] was 66% and the growth inhibition ([4]; at 50.0 µM) was 77.5% (active). The growth inhibition [5, 7] was -2%, the growth inhibition [5, 8] was 61% and the growth inhibition ([5]; at 50.0 µM) was 72.1% (active). For the same molecule, the growth inhibition [6, 7] was -2%, the growth inhibition [6, 8] was 97% (active) and the growth inhibition ([6]; at 50.0 µM) was 99.2% (active).
In the case of CCOC(=O)CC1C(=O)N(c2nc(-c3ccc(Br)cc3)cs2)N=C1C (configuration not stated), the growth inhibition [1, 7] is reported as 2%, the growth inhibition [1, 8] is reported as 2% and the growth inhibition ([1]; at 50.0 µM) is reported as 43.5%. It also gave a growth inhibition [2, 7] of 2%, a growth inhibition [2, 8] of 37% and a growth inhibition ([2]; at 50.0 µM) of 23.1%. It also gave a growth inhibition [3, 7] of 3%, a growth inhibition [3, 8] of 7% and a growth inhibition ([3]; at 50.0 µM) of 60.7%. It also gave a growth inhibition [4, 7] of -2%, a growth inhibition [4, 8] of -9% and a growth inhibition ([4]; at 50.0 µM) of 32.3%. The growth inhibition [5, 7] was -23%, the growth inhibition [5, 8] was -8% and the growth inhibition ([5]; at 50.0 µM) was 4.05%. For the same molecule, the growth inhibition [6, 7] was 2%, the growth inhibition [6, 8] was -19% and the growth inhibition ([6]; at 50.0 µM) was 75.8% (active).
For O=[N+]([O-])C(=C1Nc2ccccc2N1)C(Cl)=C(Cl)Cl, the growth inhibition [1, 7] was 10%, the growth inhibition [1, 8] was 8% and the growth inhibition ([1]; at 50.0 µM) was -4.9%. The growth inhibition [2, 7] was 10%, the growth inhibition [2, 8] was 15% and the growth inhibition ([2]; at 50.0 µM) was 3.3%. The growth inhibition [3, 7] was 13%, the growth inhibition [3, 8] was 22% and the growth inhibition ([3]; at 50.0 µM) was 9.85%. The growth inhibition [4, 7] was 10%, the growth inhibition [4, 8] was 10% and the growth inhibition ([4]; at 50.0 µM) was -13.8%. The growth inhibition [5, 7] was 11%, the growth inhibition [5, 8] was 12% and the growth inhibition ([5]; at 50.0 µM) was -2.55%. It also gave a growth inhibition [6, 7] of 15%, a growth inhibition [6, 8] of 16% and a growth inhibition ([6]; at 50.0 µM) of 11%.
For CC(=O)Oc1c(-c2ccccc2)cc([N+](=O)[O-])cc1[N+](=O)[O-], the growth inhibition [1, 7] was 13%, the growth inhibition [1, 8] was 93% (active) and the growth inhibition ([1]; at 50.0 µM) was 95.8% (active). For the same molecule, the growth inhibition [2, 7] was 19%, the growth inhibition [2, 8] was 93% (active) and the growth inhibition ([2]; at 50.0 µM) was 93.5% (active). For the same molecule, the growth inhibition [3, 7] was 31%, the growth inhibition [3, 8] was 88% (active) and the growth inhibition ([3]; at 50.0 µM) was 93.6% (active). The growth inhibition [4, 7] was 17%, the growth inhibition [4, 8] was 59% and the growth inhibition ([4]; at 50.0 µM) was 74.4% (active). For the same molecule, the growth inhibition [5, 7] was 24%, the growth inhibition [5, 8] was 65% and the growth inhibition ([5]; at 50.0 µM) was 94.5% (active). For the same molecule, the growth inhibition [6, 7] was 54%, the growth inhibition [6, 8] was 97% (active) and the growth inhibition ([6]; at 50.0 µM) was 91.7% (active).
